According to PubChem BioAssay (Tox21):
Inconclusive results are not listed. Entries that show only a call come without a potency. Calls of active or inactive are those of the source. Calls follow the shape of the full dose curve.

Biological target: Beta-2 adrenergic receptor (Homo sapiens) (UniProt P07550)
Test: Adrenergic beta2 receptor (ADRB2) small molecule agonists, cell-based qHTS assay (AID 1963593);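 also: CHO cells stably overexpressing human ADRB2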
How it was run: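 CHO cells stably over-expressing ADRB2 were plated overnight at 37C, then dosed with compounds plus a stimulation mix containing 100uM IBMX and 25uM Ro-20-1724 for 0.5hr at room temperature. cAMP was measured by HTRF competition, 1hr.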

Sequence of Beta-2 adrenergic receptor (Homo sapiens) (P07550 whole entry, looked up): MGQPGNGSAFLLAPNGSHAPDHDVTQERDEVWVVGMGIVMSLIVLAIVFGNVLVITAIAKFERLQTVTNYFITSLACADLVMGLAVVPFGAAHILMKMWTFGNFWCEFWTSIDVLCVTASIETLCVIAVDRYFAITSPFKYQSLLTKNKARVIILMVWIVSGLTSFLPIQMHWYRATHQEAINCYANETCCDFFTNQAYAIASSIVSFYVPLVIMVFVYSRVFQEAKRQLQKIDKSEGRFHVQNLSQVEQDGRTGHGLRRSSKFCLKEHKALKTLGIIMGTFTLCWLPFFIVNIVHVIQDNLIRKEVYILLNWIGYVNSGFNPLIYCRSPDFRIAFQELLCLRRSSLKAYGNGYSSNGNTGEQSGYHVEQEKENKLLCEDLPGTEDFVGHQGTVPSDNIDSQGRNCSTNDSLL

SMILES	Potency
CSSC	inactive
CC(C)CCCCCCCOC(=O)c1ccccc1C(=O)OCCCCCCCC(C)C	inactive
C[N+]1(C)[C@@H]2CC[C@H]1CC(OC(=O)C(CO)c1ccccc1)C2 (stereo not given in full)	inactive
CN(CCCC(O)c1cccnc1)N=O (stereo not given)	inactive
CCCCCCCCCCCCN(C)C	inactive
CC(C)(COCC1CO1)COCC1CO1 (stereo not given)	inactive
Nc1n[nH]c(N)n1	inactive
CCCCC(=O)Cl	inactive
O=C(N[C@H]1N=C(c2ccccc2F)c2cccc3c2N(CC3)C1=O)c1cc2ccccc2[nH]1	inactive
C=CC(=O)N(C)C	inactive
CC(Cc1ccccc1)NCCCCl (stereo not given)	inactive
CCOC(=O)NC(C)(C)Cc1ccc(Cl)cc1	inactive
ClP(Cl)(Cl)(Cl)Cl	inactive
FC(F)OC(F)(F)C(F)Cl (stereo not given)	inactive
COc1cccc([C@@]2(O)CCCC[C@@H]2CN(C)C)c1	inactive
CCC1(c2ccccc2)C(=O)N=C(O)NC1=O (stereo not given)	inactive
O=C(NC(=O)c1c(F)cccc1F)Nc1cc(Cl)c(F)c(Cl)c1F	inactive
CCCCCCCCCC(=O)O[C@H]1CC[C@H]2[C@@H]3CCC4=CC(=O)CC[C@@H]4[C@H]3CC[C@]12C	inactive
CCOC(=O)NC(=S)Nc1ccccc1NC(=S)NC(=O)OCC	inactive
C1CCNCC1	inactive
CSCCCN=C=S	inactive
CCCCS(=O)(=O)Cl	inactive
Oc1cccc(-c2ccccc2)c1	inactive
CC(=O)C(Cl)C(=O)N(C)C (stereo not given)	inactive
COc1ccc(-c2ccccc2)cc1NNC(=O)OC(C)C	inactive

SMILES	Potency
O=C(CBr)Nc1ccc(Cl)cc1C(=O)c1ccccc1F	inactive
CN1C(=O)CN=C(c2ccccc2)c2cc([N+](=O)[O-])ccc21	inactive
Nc1c(Cl)c(F)nc(OCC(=O)O)c1Cl	inactive
CCCC[N+]1(C)[C@@H]2CC(OC(=O)[C@H](CO)c3ccccc3)C[C@H]1[C@@H]1O[C@@H]12 (stereo not given in full)	inactive
O=C=Nc1ccc(Cl)cc1	inactive
Nc1ccc(Cl)cc1C(=O)c1ccccc1F	inactive
CNC(C)Cc1ccccc1OC (stereo not given)	inactive
CSC1=N[C@@](C)(c2ccccc2)C(=O)N1Nc1ccccc1	inactive
CCN(CC)c1c([N+](=O)[O-])cc(C(F)(F)F)c(N)c1[N+](=O)[O-]	inactive
OC(c1ccccc1)(c1ccccc1)C1CCNCC1	inactive
O=C(Nc1ccc2[nH]ccc2c1)c1cc2cc(F)ccc2n1Cc1cccc(F)c1	inactive
CCCSC(=O)N(CCC)CCC	inactive
O=C(NC(=O)c1c(F)cccc1F)Nc1ccc(Oc2ccc(C(F)(F)F)cc2Cl)cc1F	inactive
C[C@H](CN1CCOCC1)C(C(=O)N1CCCC1)(c1ccccc1)c1ccccc1	inactive
CC(C)[C@H](C(=O)OC(C#N)c1cccc(Oc2ccccc2)c1)c1ccc(OC(F)F)cc1 (stereo not given in full)	inactive
CC[C@H](C)[C@H]1O[C@]2(C=C[C@@H]1C)C[C@@H]1C[C@@H](C/C=C(\C)[C@@H](O[C@H]3C[C@H](OC)[C@@H](O[C@H]4C[C@H](OC)[C@@H](O)[C@H](C)O4)[C@H](C)O3)[C@@H](C)/C=C/C=C3\CO[C@@H]4[C@H](O)C(C)=C[C@@H](C(=O)O1)[C@]34O)O2	inactive
CCOC(=O)OC1=C(c2cc(C)ccc2C)C(=O)NC12CCC(OC)CC2 (stereo not given)	inactive
CC(C)[N+](=O)[O-]	inactive
CCCCP(CCCC)CCCC	inactive
O=c1oc2ccccc2c(O)c1Cc1c(O)c2ccccc2oc1=O	inactive
O=C(O)COc1ccc(Cl)cc1	inactive
O=CCCl	inactive
COc1ccc([N+](=O)[O-])cc1O	inactive
CC(C(O)c1ccccc1)N(C)C/C=C/c1ccccc1 (stereo not given)	inactive
ClC(Br)Br	inactive
